Compound activity: PubChem BioAssay, Sanford-Burnham Center for Chemical Genomics
An excerpt weighted towards active compounds, which were near 0.71% of everything screened.
H9c2 TAG inh = inhibitors of triacylglycerol accumulation; H9c2 cells, Nile Red lipid (TAG) fluorescence; cells loaded with 200 µM oleic acid; inhibition, % at 12.5 µM; 230,000 tested, 0.66% active;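 active means pattern-corrected inhibition of lipid staining of at least 50% with the nuclear-stain viability signal not falling by more than 50%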;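 further: 0% = DMSO wells and 100% = triacsin C control wells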
hiPSC survival = enhancers of human iPSC single-cell survival; hiPSC single-cell survival, ATPlite luminescence; 100% = ROCK inhibitor wells, 0% = DMSO; AID 602274; survival enhancement, % at 20 µM; 360,000 tested, 0.044% active; in the data active means survival enhancement above about 18%;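 further: cells exposed to compounds for 16 hours before the ATP read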
beta cell repl = induces beta-cell replication in MIN6 cells. MIN6 cells proliferation, ATPlite luminescence, 48 h; cells starved in 0.2% serum; 100% = growth in 10% serum. proliferation, % at 10 µM. 330,000 tested, 0.29% active;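 active means compounds whose signal lies at least 3.5 SD above the mean of all wells on their plate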;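 further: 0% = DMSO-treated cells in low-serum medium and 100% = 10% serum control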
H9c2 TAG conf = triacylglycerol accumulation inhibition, confirmation; inhibition, % at 12.5 µM; 990 tested, 71% active; shares compounds with H9c2 TAG inh; H9c2 lipid accumulation, Nile Red fluorescence; cells loaded with 200 µM oleic acid;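 active means mean inhibition across replicates of 40% or more; inactive means mean inhibition below 40%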;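 further: plate controls were DMSO only wells for no effect and Triacsin C treated wells for full effect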
* = called active by the depositor; / = not tested or not shown.

SMILES	H9c2 TAG inh	hiPSC survival	beta cell repl	H9c2 TAG conf
CN(C)C(=O)CCc1ccc2c3c([nH]c2c1)[C@]1(C)[C@@H](C(=O)N2CCOCC2)C[C@H](CC(=O)NCCCn2ccnc2)C(=O)N1CC3	5	-1	/	/
Cc1ccc(CN2C(=O)CCC2(C)c2nnnn2-c2ccc3c(c2)OCCO3)cc1 (stereo unspecified)	/	0	/	/
S=c1[nH]nc(-c2cc(-c3ccccc3)n[nH]2)n1/N=C/c1ccccc1	2	0	-2	/
CCc1cc(C(=O)NC2CCCc3c2cnn3-c2ccc(F)cc2F)no1 (stereo unspecified)	-31	1	/	/
CCc1nc2ccc(C(=O)Nc3cccc(OCC(=O)N(C)C)c3)cn2c1N(C)Cc1cc2ccccc2s1	9	1	/	/
CCOc1ccccc1NC(=O)Cn1nnc(C(=O)NCc2ccco2)c1N	66*	-1	-2	/
Nc1nc2ccc(Cl)cc2cc1C(=O)NCCc1c[nH]c2ccccc12	/	0	/	/
COC(=O)CN1C(=O)CSc2ccc(S(=O)(=O)N3CCC(C)CC3)cc21	/	-1	/	/
O=C(c1ccc(F)cc1F)N1CCCN(c2nc(-c3ccccc3)ns2)CC1	75*	1	3	2
Cc1ccc2nc(-c3ccco3)c(CC(C)(C)C)n2c1	/	-2	/	/
COc1cccc(-c2nnc(SCC(=O)Nc3cc(C)ccc3OC)n2N)c1	53*	0	-3	26
COc1cc(-c2cc(NC=O)c3ncc(-c4cccc(C(=O)N(C)C)c4)n3c2)cc(OC)c1OC	58*	0	/	72*
CCN(CC)CCC(c1cc(OC)c(OC)c(OC)c1)c1c(OC)cc(OC)c2c(C)cc(=O)oc12 (stereo unspecified)	17	-2	-6	/
CCN1CCN(Cc2ccc(NC(=O)c3cc(NC(=O)C(=O)c4c[nH]c5ccccc45)cc(OC)c3)cc2C(F)(F)F)CC1	104*	-4	-9	94*
CN(C)Cc1csc(Nc2ccc(C(F)(F)F)cn2)n1	5	-3	/	/
COc1ccc(Cn2cc(CN3CC(N(C)C)CS3(=O)=O)nn2)cc1 (stereo unspecified)	/	0	/	/
O=C(NCc1cccnc1)c1cc(C2CCCN(S(=O)(=O)c3cccs3)C2)on1 (stereo unspecified)	-5	2	/	/
CCCS(=O)(=O)NC(=O)C1(C)CCN(C(=O)c2ccc(OC)cc2OC)C1 (stereo unspecified)	13	3	/	/
Cn1nc(OC(=O)Nc2ccc(F)cc2)cc1C(F)(F)F	9	-2	-1	/
CCN(CC)c1ccc(C(=C2C=CC(=[N+](CC)CC)C=C2)c2ccc(S(=O)(=O)O)cc2S(=O)(=O)[O-])cc1	-48	-3	/	/
O=C(O)CCCNC(=O)Nc1ccccc1	26	-1	-3	/
CSCCC(C(=O)Nc1c(C)cccc1C)N1CCN(c2ccc(F)cc2)CC1 (stereo unspecified)	/	-1	/	/
Cc1ccc(CNC(=O)c2ccc(N3CCC4(CC3)CC(c3ccccc3)=NO4)c(NC(=O)c3ccc(Cl)c([N+](=O)[O-])c3)c2)cc1	51*	-5	-3	37
Nc1ncnc2c1ncn2C1OCC(O)C1O (stereo unspecified)	/	0	/	/
O=C(Cn1cc[n+](CC(=O)c2ccc(Cl)cc2Cl)c1)c1ccc(Cl)cc1Cl	60*	0	-3	44*
SMILES	H9c2 TAG inh	hiPSC survival	beta cell repl	H9c2 TAG conf
COC(=O)c1ccc(N2CCN(C)CC2)c(NC(=O)COc2ccc(OC)cc2)c1	7	3	0	/
CCC(=O)N1CCC1(C)C(=O)Nc1ccc(Cl)c(Cl)c1 (stereo unspecified)	5	-1	/	/
CSc1ccc2c(c1)N(CCC1CCCCN1C)c1ccccc1S2 (stereo unspecified)	85*	-3	-8	59*
COc1ccc(-c2nn(C)c3sc(C(=O)NCc4ccco4)cc23)cc1OC	4	-1	-3	/
COc1cc2c(c(OC)c1OC)-c1ccc(OC)c(=O)cc1C(NC(=O)c1ccccc1)CC2 (stereo unspecified)	55*	-2	/	69*
C[C@@H]1CCCCO[C@H](CN(C)Cc2ccc(C(=O)O)cc2)[C@H](C)CN([C@@H](C)CO)C(=O)c2cc(NC(=O)Nc3ccc(C(F)(F)F)cc3)ccc2O1	14	0	/	/
COc1ccc(CC(N)c2csc(NC(=O)Nc3ccccc3C(C)(C)C)n2)cc1 (stereo unspecified)	40	-4	/	/
COc1ccc(-n2cc(CNC3CCN(C)CC3)c(-c3cccc(F)c3)n2)cc1	17	-1	-6	/
O=C(Cn1nnc(-c2ccc(Cl)cc2)n1)NCc1ccco1	/	-1	-4	/
Cc1cc(C)c(NC(=O)COC(=O)C2CCC2)c(Cl)c1	3	0	3	/
Cc1ccc2c(c1)-c1c(cnn1CC(=O)Nc1ccccc1N1CCN(C)CC1)CO2	53*	-3	-1	51*
Cc1ccc(F)c(S(=O)(=O)NC(=O)C2(C)CCN2C(=O)Cc2cccs2)c1 (stereo unspecified)	-2	-1	/	/
CC(C)NS(=O)(=O)c1ccc(CCC(=O)Nc2cc(Cl)ccc2Oc2ccccc2)cc1	52*	-2	-3	34
COc1cc(C2c3cc4c(cc3OC(N3CCCC3)C2C)OCO4)cc(OC)c1O (stereo unspecified)	3	0	/	/
COc1ccc(Nc2cccccc2=O)cc1	2	-2	3	/
Oc1ccc(Nc2nc(NCC3CCCO3)c3ccccc3n2)cc1 (stereo unspecified)	50*	-2	-3	25
Cc1ccccc1-c1nc(-c2ccc(NC(=O)c3ccc4c(c3)OCO4)cc2)no1	/	-1	-4	/
O=C(NCc1ccc(F)cc1)c1cc(C2CCCN(S(=O)(=O)c3ccccc3)C2)on1 (stereo unspecified)	-3	-1	/	/
COc1ccccc1-c1cc(NC=O)c2ncc(-c3cccc(C(=O)N(C)C)c3)n2c1	59*	-2	/	68*
COCC(=O)N(C)C[C@@H]1Oc2cc(-c3ccc(F)cc3)ccc2S(=O)(=O)N([C@H](C)CO)C[C@H]1C	-10	-2	/	/
Cc1ccc2nc(NC(=O)CN(C)S(=O)(=O)c3cccc4nsnc34)sc2c1	71*	-3	-3	65*
COc1cc(C#Cc2c(-c3cncn3C)n(C)c3ccc(-c4cc(OC)c(OC)c(OC)c4)cc23)cc(OC)c1	61*	0	-5	77*
COc1ccc(S(=O)(=O)N(C)C[C@@H]2OCCCC[C@H](C)Oc3ccc(NC(=O)Nc4ccc(C(F)(F)F)cc4)cc3C(=O)N([C@H](C)CO)C[C@H]2C)cc1	59*	-5	/	44*
CCCNC(=O)c1cc(C2CCCCN2C(=O)CCCc2ccccc2)on1 (stereo unspecified)	1	0	/	/
CC(/C=N/n1c(-c2cccnc2)n[nH]c1=S)=C\c1ccccc1	/	9	0	/
CC1=C(C(=O)N2CCOCC2)CC(CC(=O)NCCc2ccccn2)C(=O)N1CCCN1CCCC1=O (stereo unspecified)	/	-3	/	/
COc1ccc(Nc2cccc3ccccc23)cc1	65*	-3	-5	13
COc1cccc(C(=O)N2CCC[C@@H]2C(=O)N2CCC[C@@H]2C(=O)NCc2ccccc2Cl)c1	/	1	/	/
